Here are results for ten molecules from PubChem BioAssay (NCI).

Each structure is given as a SMILES string. Compounds without any hit were thinned out: in the full panel of roughly 83,000, 20% have a hit.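 Assay: single dose, 48 h. Readout: percent growth (0 = no net growth; negative = cell death). Active: <10.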 Unmarked numbers belong to inactive results. Calls of active or inactive are those of the source.

Holding throughout (assay): NCI-60 one-dose screen, 48 h (100 = growth as untreated, 0 = no growth, -100 = all killed)
Test [1] deals with SK-MEL-2 melanoma. The following applies: 10 µM unless noted.
Test [2] relates to EKVX NSCLC. The following applies: 10 µM unless noted.
Test [3] has as its system SN12C renal. The following applies: 10 µM unless noted.
Test [4] has as its system ACHN renal. The following applies: 10 µM unless noted.
Test [5] has as its system CAKI-1 renal. The following applies: 10 µM unless noted.
The subject of test [6] is HL-60(TB) leukemia. The following applies: 10 µM unless noted.
Test [7] relates to CCRF-CEM leukemia. The following applies: 10 µM unless noted.
In test [8] the test system is MOLT-4 leukemia. The following applies: 10 µM unless noted.
The subject of test [9] is SR leukemia. The following applies: 10 µM unless noted.
The subject of test [10] is RPMI-8226 leukemia. The following applies: 10 µM unless noted.
Test [11] relates to OVCAR-8 ovarian. The following applies: 10 µM unless noted.
The test system of test [12] is OVCAR-5 ovarian. The following applies: 10 µM unless noted.
In test [13] the test system is OVCAR-4 ovarian. The following applies: 10 µM unless noted.
Test [14] concerns SK-OV-3 ovarian. The following applies: 10 µM unless noted.
The test system of test [15] is IGROV1 ovarian. The following applies: 10 µM unless noted.
In test [16] the test system is OVCAR-3 ovarian. The following applies: 10 µM unless noted.
For test [17], the system named is HS 578T breast. The following applies: 10 µM unless noted.
The test system of test [18] is TK-10 renal. The following applies: 10 µM unless noted.
Test [19] deals with A498 renal. The following applies: 10 µM.
Test [20] deals with UO-31 renal. The following applies: 10 µM unless noted.

As to `COC(=O)[C@@H](C)C[C@H](Cc1ccccc1)NC(=O)c1csc([C@@H](C[C@H](C(C)C)N(C)C(=O)C2(NC(=O)[C@H]3CCCCN3C)CCC2)OC(C)=O)n1`, the growth is 29.5% in [1]; 31.7% in test [2]; 29.8% in test [3]; 28.8% in [4]; 27.7% in test [5]; -51.8% (active) in test [6]. Also, the growth in [7] was 10% (active); in [8], 5.46% (active); in test [9], 5.54% (active); in test [10] it was 13.5%; in test [11], 27.2%; in test [12], 24%. Also, the growth is 50% in test [13]; 28.7% in [14]; 23.2% in test [15]; -6.95% (active) in [16]; 13% in test [17].

Consider `COc1cccc2c1c(C(=O)C(=O)Nc1cc(C)no1)cn2Cc1ccc(F)cc1`, for which the growth was 75.1% in [1]; 78.9% in test [2]; 62.2% in test [3]; 82.6% in [18]; 88.6% in test [4]; 86.7% in test [5]. Further, the growth in [19] was 91.1%; in test [6], 1.01% (active); in test [7], 66.6%; in test [8], 32.5%; in [10], 20.7%; in [11], 81.7%. In addition, the growth in test [12] is 76.1%; in test [13], 90.9%; in test [14] it was 102%; in test [15], 37%; in [16], 3.35% (active); in [17] it was 53.3%.

With `CCC(=O)Nc1ccc(Cl)c(Cl)c1`, the growth in test [1] is 94.3%; in test [2], 98.4%; in test [20], 89%; in test [18] it was 86.3%; in [4], 98.2%; in [5], 96.8%. In addition, the growth in [19] is 89.7%; in test [6], 92.4%; in test [7], 103%; in test [8] it was 97.9%; in test [9], 95.5%; in test [10], 106%. Also, the growth in test [11] was 100%; in [12], 92.9%; in test [13], 118%; in test [14], 104%; in test [15], 104%; in test [16] it was 107%. The growth in test [17] was 110%.

`O=C(Nc1ccc([As]=[As]c2ccc(NC(=O)c3ccccc3)cc2)cc1)c1ccccc1` (centres undefined): the growth in test [1] is -81.4% (active); in test [2], -69.1% (active); in [20], -96.7% (active); in [18], -98.4% (active); in test [4], -92.4% (active); in [5], -80.2% (active). The growth in test [19] was -97.5% (active); in [6], -53.9% (active); in test [8], -27.5% (active); in test [9], 0.482% (active); in test [10] it was 13.7%; in test [11] it was -82.1% (active). The growth is -89.1% (active) in test [12]; -43.1% (active) in test [13]; -81.5% (active) in [14]; -40.4% (active) in test [15]; -94% (active) in [16]; -75.8% (active) in test [17].

Consider `O=c1[nH]c2ccc([N+](=O)[O-])cc2c(=O)o1`, for which the growth in test [1] was 111%; in [2] it was 107%; in test [3] it was 98.2%; in test [18], 104%; in test [4], 93.3%; in test [7] it was 96.1%. Moreover, the growth was 98.5% in test [10]; 104% in test [11]; 101% in test [12]; 98.8% in test [13]; 102% in [14]; 105% in test [15]. In addition, in test [16], the growth was 113%.

For the molecule `Cc1cc(C)c(CBr)c(C)c1`, the growth was 102% in test [1]; 103% in test [2]; 85.2% in test [20]; 98.1% in test [18]; 104% in test [4]; 99.1% in test [5]. The growth in [19] was 81.4%; in test [7] it was 106%; in test [8] it was 96.3%; in test [9], 107%; in test [10], 100%; in [11], 99.4%. Also, the growth was 96.6% in test [12]; 127% in test [13]; 104% in [14]; 99.2% in test [15]; 113% in test [16]; 106% in test [17].

Consider `C=CCCCCCCCCC(=O)[O-].C=CCCCCCCCCC(=O)[O-].[Zn+2]`, for which the growth in test [1] was 111%; in test [2] it was 98.7%; in test [3], 101%; in test [18], 115%; in test [4], 101%; in test [5], 90%. For the same molecule, the growth was 92.7% in test [19]; 95.1% in [6]; 104% in [7]; 103% in test [8]; 95.2% in test [10]; 96.6% in test [11]. The growth in test [12] was 106%; in test [13] it was 115%; in [14], 112%; in test [15], 105%; in test [16], 118%; in [17], 105%.

In the case of `CC[C@H](C)[C@H](NC(=O)c1nccn1C)C(=O)N(C)[C@H](C[C@@H](OC(C)=O)c1nc(C(=O)N[C@@H](Cc2ccccc2)C[C@H](C)C(=O)OC)cs1)C(C)C`, the growth in test [1] is 28.5%; in [2] it was 52.8%; in [3] it was 40.2%; in test [18], 41.9%; in test [4], 42.3%; in [5], 33.8%. For the same molecule, the growth is -9.78% (active) in [19]; -43.5% (active) in test [6]; 15.9% in [7]; 15.9% in test [8]; 14.2% in test [9]; 16.3% in test [11]. Besides, the growth in [12] is 38%; in test [13], 48.4%; in [14], 19.4%; in test [15], 35.6%; in test [16], -19.8% (active); in test [17], 20.6%.

Turning to `COc1cc([C@@H]2c3cc4c(cc3[C@H](OC(C)=O)[C@H]3COC(=O)[C@@H]23)OCO4)cc(OC)c1OC`, the growth was 40.2% in test [1]; 33.1% in test [2]; 38.9% in [20]; 41.8% in [18]; 29.8% in test [4]; -15.7% (active) in [19]. The growth is -1.71% (active) in [6]; 22.6% in [7]; 16.4% in test [8]; 15.6% in test [9]; 23.6% in [10]; 6.28% (active) in [11]. For the same molecule, the growth was 26.4% in [12]; 29.9% in test [13]; -10.2% (active) in test [14]; 13.2% in [16]; 7.08% (active) in test [17].

Turning to `O=C(CCCC1CCCCC1)OCC(Cl)(Cl)Cl`, the growth in [1] is 109%; in test [2], 105%; in [3] it was 106%; in test [18], 98.7%; in test [4], 110%; in [5], 102%. The growth was 60.6% in [19]; 100% in [6]; 107% in test [8]; 103% in [9]; 95.7% in test [10]; 110% in [11]. Also, the growth in test [12] is 120%; in [13] it was 105%; in test [14] it was 101%; in test [15], 106%; in test [16], 104%; in test [17], 103%.
